# Records with an inconclusive call do not appear. Calls of active or inactive are those of the source. The calls were made as follows, unless noted: active = hit-call score of the fitted dose curve at least 0.9, where 1 is the maximum; inactive = score below 0.9.
# Columns and labels:
# [1] = target: human CYP2D6, CYP2D6 (gene 1565) (UniProt P10635); assay: NVS_ADME_hCYP2D6: NovaScreen (NVS) CYP450-related Enzyme Activity (ADME) Assay for human CYP2D6 (AID 2283107; active = hit-call score of the fitted dose curve at least 0.9, where 1 is the maximum)
# Summary of the method: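 Compounds were first tested in duplicate at 10 uM against recombinant enzyme produced in insect cells, with substrate turnover measured by fluorescence after 1 hour. Decreased signal, referenced to acetonitrile vehicle, was taken as reduced enzyme activity. Active chemicals went on to concentration-response testing.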
# [2] = target: Cytochrome P450 2C19 (Homo sapiens) (UniProt P33261); assay: NVS_ADME_hCYP2C19: NovaScreen (NVS) CYP450-related Enzyme Activity (ADME) Assay for human CYP2C19 (AID 2283113; active = hit-call score of the fitted dose curve at least 0.9, where 1 is the maximum;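 also: potency for inhibition seen as loss of fluorescent signal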)
# Summary of the method: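 Chemicals first screened in duplicate at 10 uM against recombinant human enzyme produced in insect cells; confirmed actives then run as concentration series. Fluorogenic substrate turnover read by fluorescence after 1 h, normalised to acetonitrile.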
# [3] = target: human Ephrin type-A Receptor 1 (EphA1), EPHA1 (gene 2041) (UniProt P21709); assay: NVS_ENZ_hEphA1: NovaScreen (NVS) Enzymatic Assay for human Ephrin type-A Receptor 1 (EphA1) (AID 2283158; active = hit-call score of the fitted dose curve at least 0.9, where 1 is the maximum;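 also: activity is signal loss versus DMSO meaning EphA1 kinase inhibition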)
# Summary of the method: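 Biochemical kinase assay run cell-free; 1 h incubation; readout is fluorescence with mobility-shift separation of product. Concentration-response up to 50 uM for actives from a 25 uM screen.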
# [4] = read-out: Monocyte Chemoattractant Protein-1 (MCP1), CCL2 (gene 6347); assay: BSK_SAg_MCP1: BioMAP Diversity Plus: SAg Assay for Monocyte Chemoattractant Protein-1 (MCP1) Biomarker Activity (AID 2283090); conditions: primary human HUVEC with PBMC; actives raise or lower the signal
# Summary of the method: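 Values derive from bidirectional fitting of ELISA-measured MCP1 against DMSO controls. Readings were taken 24 h after dosing human vascular endothelial cells co-cultured with peripheral blood mononuclear cells under superantigen stimulation.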
# [5] = read-out: E-selectin (Homo sapiens) (UniProt P16581); assay: BSK_SAg_Eselectin: BioMAP Diversity Plus: SAg Assay for Eselectin Biomarker Activity (AID 2283091); conditions: primary human HUVEC with PBMC; actives raise or lower the signal
# Summary of the method: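 Primary human endothelial cells and peripheral blood mononuclear cells were co-cultured and exposed to chemical for 24 hours. E-selectin levels were then quantified by ELISA, with bidirectional curve fitting normalised to DMSO controls.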
# [6] = read-out: Monokine induced gamma interferon (MIG), CXCL9 (gene 4283); assay: BSK_SAg_MIG: BioMAP Diversity Plus: SAg Assay for Monokine induced gamma interferon (MIG) Biomarker Activity (AID 2283092); conditions: primary human HUVEC with PBMC; actives raise or lower the signal
# Summary of the method: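 Endothelial cells and PBMC were co-cultured, exposed to test chemicals, and sampled 24 h later. MIG was measured by ELISA, and responses were fitted in both directions relative to DMSO.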
# [7] = BSK_SAg_PBMCCytotoxicity: PBMC Cytotoxicity Assessment in the BioMAP Diversity Plus: SAg Assay (AID 2283093); conditions: primary human HUVEC with PBMC;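 also: PBMC viability measured as Alamar Blue reduction fluorescence at 546/580 nm; fitted both ways against DMSO so a hit may be loss or gain of signal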;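 as to AC50: PBMC superantigen activated with SEB plus TSST-1 one hour after compound addition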
# Summary of the method: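 Alamar Blue reduction (6 h, 546/580 nm) reports PBMC cytotoxicity after 90 h superantigen activation (SEB, TSST-1; 20 ng/mL final each) with 1 h compound pre-treatment. Gain or loss of signal fitted versus DMSO.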
# [8] = read-out: Interleukin-8 (IL8), CXCL8 (gene 3576); assay: BSK_SAg_IL8: BioMAP Diversity Plus: SAg Assay for Interleukin-8 (IL8) Biomarker Activity (AID 2283094); conditions: primary human HUVEC with PBMC; actives raise or lower the signal
# Summary of the method: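 ELISA readout of IL-8 from a superantigen-activated endothelial/PBMC primary human co-culture, taken 24 h post-dosing and fitted in both directions against DMSO; parallel SRB total-protein staining flags overt cytotoxicity.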
# [9] = BSK_SAg_Proliferation: Cell Proliferation Assessment in the BioMAP Diversity Plus: SAg Assay (AID 2283095); conditions: primary human HUVEC with PBMC;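 also: relative cell number as total protein by SRB absorbance in sub-confluent culture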
# Summary of the method: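 Relative cell number in the endothelial cell/PBMC co-culture was quantified at 96 h by SRB staining (0.1% SRB, 10% TCA fixation, read at 560 nm). Curves were fitted in both directions relative to DMSO baseline.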
# [10] = BSK_SAg_SRB: Viability Assessment in the BioMAP Diversity Plus: SAg Assay (AID 2283096); conditions: primary human HUVEC with PBMC;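 also: cells read one day after compound addition; hits may be either gain or loss of signal compared with DMSO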
# Summary of the method: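 This overt-cytotoxicity endpoint quantifies protein in human endothelial/PBMC co-cultures at 24 h using SRB absorbance (560 nm) after trichloroacetic acid fixation. Values reflect signal change from the DMSO negative control, fitted bidirectionally.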
# [11] = target: rat CYP2C11, Cyp2c11 (gene 29277) (UniProt P08683); assay: NVS_ADME_rCYP2C11: NovaScreen (NVS) CYP450-related Enzyme Activity (ADME) Assay for rat CYP2C11 (AID 2283118; active = hit-call score of the fitted dose curve at least 0.9, where 1 is the maximum)
# Summary of the method: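 Screened first at 10 uM in duplicate, hits followed by concentration-response. Recombinant rat enzyme activity monitored by fluorescence 0.33 h post-dosing, normalised to acetonitrile negative control.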
# [12] = target: human Caspase 5 (CASP5), CASP5 (gene 838) (UniProt P51878); assay: NVS_ENZ_hCASP5: NovaScreen (NVS) Enzymatic Assay for human Caspase 5 (CASP5) (AID 2283137; active = hit-call score of the fitted dose curve at least 0.9, where 1 is the maximum)
# Summary of the method: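 Loss of fluorescent signal versus DMSO scored for E. coli-derived human CASP5 cleaving a fluorescent substrate, 2 h post-dosing; compounds first tested at 25 uM in duplicate, hits rerun in concentration series with 50 uM top concentration.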
# [13] = target: human CYP19A1, CYP19A1 (gene 1588) (UniProt P11511); assay: NVS_ADME_hCYP19A1: NovaScreen (NVS) CYP450-related Enzyme Activity (ADME) Assay for human CYP19A1 (AID 2283098; active = hit-call score of the fitted dose curve at least 0.9, where 1 is the maximum;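 also: potency for inhibitors seen as loss of fluorescent enzyme signal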)
# Summary of the method: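 Compounds were first screened at 10 uM in duplicate against purified enzyme, with a fluorogenic substrate and fluorescence intensity detection after 0.5 h. Inhibition appears as reduced signal against acetonitrile control.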
# [14] = target: Cytochrome P450 3A4 (Homo sapiens) (UniProt P08684); assay: NVS_ADME_hCYP3A4: NovaScreen (NVS) CYP450-related Enzyme Activity (ADME) Assay for human CYP3A4 (AID 2283110; active = hit-call score of the fitted dose curve at least 0.9, where 1 is the maximum)
# Summary of the method: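 Activity is derived from decreased fluorescence intensity relative to acetonitrile, measured 0.33 hour after dosing insect-cell-expressed CYP3A4 in a cell-free format. Screening used 10 uM in duplicate before concentration-response follow-up.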
# [15] = target: human Beta-secretase (BACE), BACE1 (gene 23621) (UniProt P56817); assay: NVS_ENZ_hBACE: NovaScreen (NVS) Enzymatic Assay for human Beta-secretase (BACE) (AID 2283140; active = hit-call score of the fitted dose curve at least 0.9, where 1 is the maximum;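 also: hits are inhibitors that reduce fluorescent substrate signal versus DMSO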)
# Summary of the method: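 Enzyme from SF9 cells was incubated 1 hour with compound and fluorogenic substrate, activity read by fluorescence. Single-concentration duplicates at 25 uM preceded concentration-response follow-up; fitting relative to DMSO baseline.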
# [16] = target: human Dual Specificity Protein Phosphatase 3 (DUSP3), DUSP3 (gene 1845) (UniProt P51452); assay: NVS_ENZ_hDUSP3: NovaScreen (NVS) Enzymatic Assay for human Dual Specificity Protein Phosphatase 3 (DUSP3) (AID 2283152; active = hit-call score of the fitted dose curve at least 0.9, where 1 is the maximum;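 also: phosphatase activity of recombinant human DUSP3 on a fluorogenic substrate without cells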)
# Summary of the method: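 Cell-free fluorescence-intensity enzyme activity assay with recombinant protein and substrate; loss of signal fitted relative to DMSO baseline. Primary screen in duplicate at 25 uM, actives then run in concentration series; measured 0 h after dosing.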
# [17] = target: human Esterase Plasma (ES), BCHE (gene 590) (UniProt P06276); assay: NVS_ENZ_hES: NovaScreen (NVS) Enzymatic Assay for human Esterase Plasma (ES) (AID 2283157; active = hit-call score of the fitted dose curve at least 0.9, where 1 is the maximum)
# Summary of the method: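 Screening ran at 25 uM in duplicate, followed by singleton concentration series reaching 50 uM for actives. Human plasma protein, colorimetric detection, 0.25 h exposure, DMSO negative control.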
# human Ephrin type-A Receptor 1 (EphA1), EPHA1 (gene 2041), sequence (P21709 whole entry, looked up): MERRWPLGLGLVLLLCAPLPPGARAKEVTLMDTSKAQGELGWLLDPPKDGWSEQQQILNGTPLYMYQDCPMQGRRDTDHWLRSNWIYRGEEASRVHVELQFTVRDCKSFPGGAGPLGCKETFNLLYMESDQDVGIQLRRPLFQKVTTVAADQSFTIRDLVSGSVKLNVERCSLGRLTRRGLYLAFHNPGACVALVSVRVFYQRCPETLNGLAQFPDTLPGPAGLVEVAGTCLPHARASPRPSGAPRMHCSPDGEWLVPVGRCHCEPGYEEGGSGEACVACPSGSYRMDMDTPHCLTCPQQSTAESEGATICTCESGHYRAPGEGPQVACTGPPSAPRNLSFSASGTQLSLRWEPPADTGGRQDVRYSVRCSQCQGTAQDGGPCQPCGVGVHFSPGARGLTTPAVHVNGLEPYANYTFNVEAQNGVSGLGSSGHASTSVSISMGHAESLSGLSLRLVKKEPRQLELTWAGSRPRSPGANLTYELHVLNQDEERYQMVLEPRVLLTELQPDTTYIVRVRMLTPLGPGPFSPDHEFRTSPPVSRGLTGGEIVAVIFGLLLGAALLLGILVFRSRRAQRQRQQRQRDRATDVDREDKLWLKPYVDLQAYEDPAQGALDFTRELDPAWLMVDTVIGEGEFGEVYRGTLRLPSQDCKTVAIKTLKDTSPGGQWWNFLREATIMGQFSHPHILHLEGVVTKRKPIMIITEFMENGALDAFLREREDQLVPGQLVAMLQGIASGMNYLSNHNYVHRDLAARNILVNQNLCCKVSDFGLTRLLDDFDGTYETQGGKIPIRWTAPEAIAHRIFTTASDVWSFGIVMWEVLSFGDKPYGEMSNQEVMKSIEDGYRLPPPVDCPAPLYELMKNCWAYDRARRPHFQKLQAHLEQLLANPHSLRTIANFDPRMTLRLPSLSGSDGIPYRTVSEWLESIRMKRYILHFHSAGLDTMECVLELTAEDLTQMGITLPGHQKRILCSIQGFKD
# human CYP2D6, CYP2D6 (gene 1565), sequence (P10635 whole entry, looked up): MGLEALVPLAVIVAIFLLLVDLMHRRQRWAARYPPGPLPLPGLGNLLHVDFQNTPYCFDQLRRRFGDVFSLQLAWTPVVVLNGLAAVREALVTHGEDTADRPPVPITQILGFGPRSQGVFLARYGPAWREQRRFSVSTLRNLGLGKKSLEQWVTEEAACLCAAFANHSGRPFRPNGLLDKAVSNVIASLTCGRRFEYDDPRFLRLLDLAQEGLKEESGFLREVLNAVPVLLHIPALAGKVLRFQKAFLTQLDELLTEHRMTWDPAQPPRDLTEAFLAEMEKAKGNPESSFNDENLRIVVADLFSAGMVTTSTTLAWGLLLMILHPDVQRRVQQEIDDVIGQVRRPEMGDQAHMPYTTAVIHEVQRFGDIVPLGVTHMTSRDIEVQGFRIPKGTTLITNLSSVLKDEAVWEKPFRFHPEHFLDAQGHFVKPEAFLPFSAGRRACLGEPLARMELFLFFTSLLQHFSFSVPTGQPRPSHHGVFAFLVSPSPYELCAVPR
# E-selectin (Homo sapiens), sequence (P16581 whole entry, looked up): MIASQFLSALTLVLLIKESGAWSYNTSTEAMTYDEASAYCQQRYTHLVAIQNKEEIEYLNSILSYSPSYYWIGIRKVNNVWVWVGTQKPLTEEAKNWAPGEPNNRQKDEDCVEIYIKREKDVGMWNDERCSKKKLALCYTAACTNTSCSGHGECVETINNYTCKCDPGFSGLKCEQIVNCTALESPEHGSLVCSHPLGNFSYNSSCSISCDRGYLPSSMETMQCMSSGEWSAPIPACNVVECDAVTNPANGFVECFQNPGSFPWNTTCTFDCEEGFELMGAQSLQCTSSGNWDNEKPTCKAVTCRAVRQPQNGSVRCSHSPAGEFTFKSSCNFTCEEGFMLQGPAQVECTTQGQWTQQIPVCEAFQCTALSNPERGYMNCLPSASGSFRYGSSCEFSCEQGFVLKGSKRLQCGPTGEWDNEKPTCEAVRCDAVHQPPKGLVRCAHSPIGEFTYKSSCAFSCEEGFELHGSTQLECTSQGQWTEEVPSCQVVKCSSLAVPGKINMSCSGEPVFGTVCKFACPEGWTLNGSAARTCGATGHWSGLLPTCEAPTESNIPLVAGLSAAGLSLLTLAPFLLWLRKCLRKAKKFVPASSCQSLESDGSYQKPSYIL
# human CYP19A1, CYP19A1 (gene 1588), sequence (P11511 whole entry, looked up): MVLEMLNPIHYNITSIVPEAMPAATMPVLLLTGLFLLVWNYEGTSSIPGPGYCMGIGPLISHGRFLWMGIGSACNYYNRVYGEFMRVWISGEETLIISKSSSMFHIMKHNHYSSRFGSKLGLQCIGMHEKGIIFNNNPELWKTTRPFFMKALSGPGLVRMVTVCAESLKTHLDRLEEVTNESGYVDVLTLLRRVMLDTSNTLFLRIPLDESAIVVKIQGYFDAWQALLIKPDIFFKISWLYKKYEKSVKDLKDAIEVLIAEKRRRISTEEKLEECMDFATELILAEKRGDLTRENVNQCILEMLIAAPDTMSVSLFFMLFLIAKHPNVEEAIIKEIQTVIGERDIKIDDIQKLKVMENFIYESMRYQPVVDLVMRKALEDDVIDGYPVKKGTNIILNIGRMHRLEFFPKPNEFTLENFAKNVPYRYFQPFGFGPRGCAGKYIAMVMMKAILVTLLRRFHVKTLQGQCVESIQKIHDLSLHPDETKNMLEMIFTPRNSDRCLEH
# human Caspase 5 (CASP5), CASP5 (gene 838), sequence (P51878 whole entry, looked up): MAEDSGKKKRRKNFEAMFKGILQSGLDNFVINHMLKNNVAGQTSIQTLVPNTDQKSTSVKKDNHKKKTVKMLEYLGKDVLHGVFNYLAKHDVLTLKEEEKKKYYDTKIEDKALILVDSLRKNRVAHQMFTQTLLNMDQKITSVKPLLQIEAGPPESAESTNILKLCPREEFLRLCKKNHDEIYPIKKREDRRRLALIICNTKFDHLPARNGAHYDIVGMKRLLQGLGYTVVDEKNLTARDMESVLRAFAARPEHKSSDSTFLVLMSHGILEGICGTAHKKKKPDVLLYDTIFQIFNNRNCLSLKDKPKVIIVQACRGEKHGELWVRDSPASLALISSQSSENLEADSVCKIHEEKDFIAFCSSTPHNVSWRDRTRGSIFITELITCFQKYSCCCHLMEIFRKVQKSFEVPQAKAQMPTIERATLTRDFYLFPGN
# Cytochrome P450 3A4 (Homo sapiens), sequence (P08684 whole entry, looked up): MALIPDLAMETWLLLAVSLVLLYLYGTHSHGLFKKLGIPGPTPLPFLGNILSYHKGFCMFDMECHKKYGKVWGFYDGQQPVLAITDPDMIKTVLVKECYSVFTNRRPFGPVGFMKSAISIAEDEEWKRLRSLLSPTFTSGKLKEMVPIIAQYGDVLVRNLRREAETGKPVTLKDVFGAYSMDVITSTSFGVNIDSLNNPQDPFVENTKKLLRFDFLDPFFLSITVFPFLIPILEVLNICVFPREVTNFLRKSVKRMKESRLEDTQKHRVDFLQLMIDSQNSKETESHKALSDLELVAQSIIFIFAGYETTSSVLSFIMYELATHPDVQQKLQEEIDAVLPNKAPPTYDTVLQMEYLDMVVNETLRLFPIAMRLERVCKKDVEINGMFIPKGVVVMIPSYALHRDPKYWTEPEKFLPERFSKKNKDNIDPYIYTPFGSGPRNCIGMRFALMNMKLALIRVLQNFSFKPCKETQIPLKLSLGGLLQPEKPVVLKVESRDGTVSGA
# human Esterase Plasma (ES), BCHE (gene 590), sequence (P06276 whole entry, looked up): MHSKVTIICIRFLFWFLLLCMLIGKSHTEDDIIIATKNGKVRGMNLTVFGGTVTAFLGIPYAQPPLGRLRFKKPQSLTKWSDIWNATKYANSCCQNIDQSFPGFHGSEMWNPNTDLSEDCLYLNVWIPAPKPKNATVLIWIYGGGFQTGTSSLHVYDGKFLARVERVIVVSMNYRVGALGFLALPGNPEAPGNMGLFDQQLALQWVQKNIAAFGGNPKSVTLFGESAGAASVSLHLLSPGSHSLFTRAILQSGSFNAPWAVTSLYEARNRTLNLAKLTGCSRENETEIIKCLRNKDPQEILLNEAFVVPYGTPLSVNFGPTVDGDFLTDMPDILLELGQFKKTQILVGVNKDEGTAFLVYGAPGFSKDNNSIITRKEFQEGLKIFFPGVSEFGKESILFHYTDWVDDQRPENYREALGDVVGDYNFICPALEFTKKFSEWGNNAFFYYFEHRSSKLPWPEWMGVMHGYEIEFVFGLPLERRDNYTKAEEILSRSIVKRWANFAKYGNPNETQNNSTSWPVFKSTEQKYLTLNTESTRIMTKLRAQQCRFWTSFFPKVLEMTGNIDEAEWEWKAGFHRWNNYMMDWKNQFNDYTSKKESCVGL
# rat CYP2C11, Cyp2c11 (gene 29277), sequence (P08683 whole entry, looked up): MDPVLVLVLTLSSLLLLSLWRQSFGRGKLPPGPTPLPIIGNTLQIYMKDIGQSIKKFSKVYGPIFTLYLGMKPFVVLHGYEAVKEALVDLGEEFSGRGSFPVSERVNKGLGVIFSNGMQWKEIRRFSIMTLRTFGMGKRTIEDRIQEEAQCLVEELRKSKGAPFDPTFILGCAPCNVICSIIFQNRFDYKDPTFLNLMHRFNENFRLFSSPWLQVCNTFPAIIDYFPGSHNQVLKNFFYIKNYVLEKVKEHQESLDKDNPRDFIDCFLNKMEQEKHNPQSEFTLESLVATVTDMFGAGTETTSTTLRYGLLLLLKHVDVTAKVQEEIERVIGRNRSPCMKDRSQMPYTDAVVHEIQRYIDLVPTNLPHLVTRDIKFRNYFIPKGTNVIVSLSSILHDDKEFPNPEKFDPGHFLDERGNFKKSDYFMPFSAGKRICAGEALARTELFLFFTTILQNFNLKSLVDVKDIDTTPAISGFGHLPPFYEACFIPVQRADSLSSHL
# human Dual Specificity Protein Phosphatase 3 (DUSP3), DUSP3 (gene 1845), sequence (P51452 whole entry, looked up): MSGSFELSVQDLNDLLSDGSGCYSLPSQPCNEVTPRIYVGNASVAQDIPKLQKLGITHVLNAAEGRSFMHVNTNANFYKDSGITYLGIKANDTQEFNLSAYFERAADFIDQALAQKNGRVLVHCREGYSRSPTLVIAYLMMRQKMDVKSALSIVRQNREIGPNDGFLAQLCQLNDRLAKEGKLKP
structure (smiles),measurement,setting,value
Cc1cc(C)n(CO)n1,outcome,[1],inactive
same,AC50,[2],4.01 µM (active)
CC(C)CO,outcome,[3],inactive
CC=C(C)C=CC=C(C)C,AC50,[4],2.58 µM (active)
same,AC50,[5],23.4 µM (active)
same,outcome,[6],inactive
same,outcome,[7],inactive
same,AC50,[8],6.5 µM (active)
same,AC50,[9],26.5 µM (active)
same,outcome,[10],inactive
same,outcome,[3],inactive
CCOC(=O)C1=NOC(c2ccccc2)(c2ccccc2)C1,outcome,[4],inactive
same,outcome,[5],inactive
same,outcome,[6],inactive
same,outcome,[7],inactive
same,outcome,[8],inactive
same,outcome,[9],inactive
same,outcome,[10],inactive
same,AC50,[2],1.8 µM (active)
same,outcome,[11],inactive
same,outcome,[12],inactive
CCc1occc(=O)c1O,AC50,[1],3.97 µM (active)
O=C(OCc1ccccc1)c1ccc(O)cc1,AC50,[13],4.08 µM (active)
Cc1ccc(C)c(OCCCC(C)(C)C(=O)O)c1,AC50,[13],15.6 µM (active)
CCCCCCOC(=O)CCCCC(=O)OCCCCCC,outcome,[4],inactive
same,outcome,[5],inactive
same,outcome,[6],inactive
same,outcome,[7],inactive
same,outcome,[8],inactive
same,outcome,[9],inactive
same,outcome,[10],inactive
Cc1c(O)cccc1O,outcome,[4],inactive
same,outcome,[5],inactive
same,outcome,[6],inactive
same,AC50,[7],31 µM (active)
same,outcome,[8],inactive
same,AC50,[9],31 µM (active)
same,outcome,[10],inactive
same,outcome,[14],inactive
C=CC(=O)OCCCCCCCC(C)C,outcome,[4],inactive
same,outcome,[5],inactive
same,outcome,[6],inactive
same,AC50,[7],20 µM (active)
same,outcome,[8],inactive
same,AC50,[9],23.3 µM (active)
same,outcome,[10],inactive
same,AC50,[2],1.67 µM (active)
same,outcome,[3],inactive
C=CCCCCCCCCC=O,outcome,[4],inactive
same,outcome,[5],inactive
same,outcome,[6],inactive
same,outcome,[7],inactive
same,outcome,[8],inactive
same,outcome,[9],inactive
same,outcome,[10],inactive
same,AC50,[15],13.1 µM (active)
CC/C=C\CCOC(=O)c1ccccc1O,AC50,[4],28.5 µM (active)
same,AC50,[5],29.7 µM (active)
same,outcome,[6],inactive
same,AC50,[7],33.3 µM (active)
same,outcome,[8],inactive
same,AC50,[9],31.2 µM (active)
same,AC50,[10],30.7 µM (active)
same,outcome,[3],inactive
CCOc1ccc(NC(N)=O)cc1,outcome,[3],inactive
Fc1ccc(Br)cc1,outcome,[4],inactive
same,outcome,[5],inactive
same,outcome,[6],inactive
same,outcome,[7],inactive
same,outcome,[8],inactive
same,outcome,[9],inactive
same,outcome,[10],inactive
same,outcome,[12],inactive
same,AC50,[16],13.7 µM (active)
same,outcome,[17],inactive
C=CC(=O)OCC(C)OCC(C)OCC(C)OC(=O)C=C (centres undefined),AC50,[4],10.5 µM (active)
same,AC50,[5],5.5 µM (active)
same,AC50,[6],20 µM (active)
same,AC50,[7],5.29 µM (active)
same,AC50,[8],3.14 µM (active)
same,AC50,[9],2.88 µM (active)
same,AC50,[10],21.6 µM (active)
same,outcome,[14],inactive
same,outcome,[3],inactive
CC(C)[N+](C)(CCOC(=O)C1c2ccccc2Oc2ccccc21)C(C)C,outcome,[4],inactive
same,outcome,[5],inactive
same,outcome,[6],inactive
same,outcome,[7],inactive
same,outcome,[8],inactive
same,outcome,[9],inactive
same,outcome,[10],inactive
same,AC50,[1],0.741 µM (active)
same,AC50,[17],2.02 µM (active)
CCCCOCCOCCOC(C)=O,outcome,[3],inactive
CCCCCCCO,outcome,[4],inactive
same,outcome,[5],inactive
same,outcome,[6],inactive
same,outcome,[7],inactive
same,outcome,[8],inactive
same,outcome,[9],inactive
same,outcome,[10],inactive
CC=C(C)C(C)=O,outcome,[4],inactive
same,outcome,[5],inactive
same,outcome,[6],inactive
same,outcome,[7],inactive
same,outcome,[8],inactive
same,outcome,[9],inactive
same,outcome,[10],inactive
same,outcome,[3],inactive

# Source: PubChem BioAssay (EPA / NIEHS)
